Where “and” joins values, the source holds several entries; their conditions need not be identical. Equal entries are not always repeated. Hit rate of the full screen: of about 5,500 compounds, about 2,000 (36%) were called active. Roughly 18% stayed inconclusive and do not appear here. Rule as the data show it: active = normalized growth mostly below about 0.91 (no sharp cut-off); inconclusive = no clear call, values can overlap the other calls; inactive = mostly above about 0.92. Some of the results follow.
Test: chemical genetic growth profiling, strain panel (AID 1159580);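 also: tested at 20 µM; growth read once vehicle control cultures reached saturation at 30 °C; 1 = growth at the plate median or of vehicle wells; lower values mean less growth of the strain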
Conditions: S. cerevisiae deletion strains, growth OD

Measured: normalized growth

COc1c(O)cc(O)cc1O
inactive: locus YAL021C, strain ccr4, hits give low values 1.01 | locus YAL026C, strain drs2, hits give low values 1.02 | locus YAL030W, strain snc1, hits give low values 0.999 | locus YBL061C, strain skt5, hits give low values 0.996 | locus YBR009C, strain hhf1, hits give low values 1.02 | locus YBR021W, strain FUR4, hits give low values 0.985 | locus YBR023C, strain chs3, hits give low values 1.01 | locus YBR171W, strain sec66, hits give low values 0.994 | locus YBR229C, strain ROT2, hits give low values 1 | locus YBR231C, strain swc5, hits give low values 1.01 | locus YBR279W, strain paf1, hits give low values 1 | locus YCL011C, strain gbp2, hits give low values 1.01 | locus YCL016C, strain dcc1, hits give low values 1.01 | locus YCL029C, strain bik1, hits give low values 1.02 | locus YCL061C, strain MRC1, hits give low values 1 | locus YCL069W, strain vba3, hits give low values 1 | locus YCR088W, strain abp1, hits give low values 0.992 | locus YDL005C, strain med2, hits give low values 0.983 | locus YDL035C, strain GPR1, hits give low values 1.07 | locus YDL040C, strain nat1, hits give low values 0.981 | locus YDL074C, strain BRE1, hits give low values 1.06 | locus YDL101C, strain DUN1, hits give low values 0.992 | locus YDL185W, strain tfp1, hits give low values 0.978 | locus YDL192W, strain arf1, hits give low values 1 | locus YDR001C, strain nth1, hits give low values 1 | locus YDR069C, strain doa4, hits give low values 1 | locus YDR101C, strain arx1, hits give low values 1.04 | locus YDR137W, strain rgp1, hits give low values 1.04 | locus YDR159W, strain sac3, hits give low values 0.976 | locus YDR162C, strain NBP2, hits give low values 1.06 | locus YDR195W, strain ref2 0.951 | locus YDR297W, strain sur2, hits give low values 0.998 | locus YDR318W, strain mcm21, hits give low values 1 | locus YDR334W, strain swr1, hits give low values 0.994 | locus YDR335W, strain msn5, hits give low values 1 | locus YDR388W, hits give low values 0.997 | locus YDR392W, strain spt3, hits give low values 1.01 | locus YDR502C, strain sam2, hits give low values 0.998 | locus YEL003W, strain gim4, hits give low values 1.02 | locus YEL037C, strain rad23, hits give low values 1 | locus YEL061C, strain CIN8 (second series), hits give low values 1.01 | locus YEL061C, strain CIN8, hits give low values 1.01 | locus YER015W, strain faa2, hits give low values 1 | locus YER016W, strain bim1, hits give low values 0.996 | locus YER110C, hits give low values 0.991 | locus YER111C, strain swi4, hits give low values 0.989 | locus YER155C, strain BEM2 (second series), hits give low values 1.02 | locus YER155C, strain BEM2, hits give low values 0.989 | locus YER167W, strain BCK2, hits give low values 1 | locus YFR010W, strain ubp6, hits give low values 0.999 | locus YGL078C, strain dbp3, hits give low values 0.969 | locus YGL086W, strain mad1, hits give low values 1.01 | locus YGL167C, strain pmr1, hits give low values 0.998 | locus YGL173C, strain kem1, hits give low values 0.999 | locus YGL227W, strain vid30, hits give low values 0.988 | locus YGL240W, strain doc1, hits give low values 0.992 | locus YGL248W, strain PDE1, hits give low values 0.996 | locus YGL253W, strain hxk2, hits give low values 1.01 | locus YGR078C, strain PAC10, hits give low values 1.02 | locus YGR135W, strain pre9, hits give low values 0.972 | locus YGR252W, strain gcn5, hits give low values 0.997 | locus YHR013C, strain ard1, hits give low values 1.01 | locus YHR027C, strain rpn1, hits give low values 0.988 | locus YHR030C, strain SLT2, hits give low values 1.01 and 1.05 | locus YHR079C, strain IRE1 (second series), hits give low values 0.997 | locus YHR079C, strain IRE1, hits give low values 1.02 | locus YHR094C, strain hxt1, hits give low values 1 | locus YHR129C, strain ARP1, hits give low values 0.998 | locus YHR142W, strain chs7, hits give low values 1.03 | locus YHR200W, strain rpn10, hits give low values 0.984 | locus YIL066C, strain RNR3, hits give low values 1 | locus YIL073C, strain SPO22, hits give low values 1.05 | locus YIL125W, strain kgd1, hits give low values 1 | locus YIR030C, strain dcg1, hits give low values 1.01 | locus YJL092W, strain hpr5, hits give low values 0.995 | locus YJL095W, strain BCK1 (second series), hits give low values 1 | locus YJL095W, strain BCK1, hits give low values 0.998 and 1.05 | locus YJL115W, strain asf1, hits give low values 0.992 | locus YJL129C, strain trk1, hits give low values 0.989 | locus YJL134W, strain LCB3, hits give low values 0.997 | locus YJL154C, strain vps35, hits give low values 0.995 | locus YJL164C, strain tpk1, hits give low values 1.01 | locus YJL166W, strain qcr8, hits give low values 1.05 | locus YJL168C, strain set2, hits give low values 1 | locus YJL187C, strain SWE1 (second series), hits give low values 0.997 | locus YJL187C, strain SWE1, hits give low values 1 | locus YJR043C, strain POL32, hits give low values 1.07
